# Measured values reported in PubChem BioAssay.
# Active and inactive are the calls of the source. Cut-off read from the data, not from the text of the source, unless noted: active = inhibition above about 80%; inactive = the rest.
# Legend:
# [1] = liver-stage malaria parasite growth inhibition, primary screen, cell-based, HepG2, luciferase luminescence, HepG2 viability (AID 624349; in the data active = parasite load remaining mostly below about 12%, no sharp cut-off; inactive = mostly above about 10%;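 note: 100% = mean of DMSO negative control wells on the same plate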); conditions: P. berghei liver stage in HepG2, luciferase luminescence, concentration not given here; parasite load remaining: stronger effect = lower value; viability: measured here: HepG2 viability without parasites
# [2] = inhibitors of Cryptococcus chitosan production, flow cytometry, Cibacron Brilliant Red staining (AID 1347148; call rule not given here;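 note: compound exposure lasted three days at 37 degrees C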); conditions: Cryptococcus neoformans chitosan, stronger effect = lower value; at 10 µM unless noted
# [3] = LFS_MB_1R medulloblastoma cell growth inhibition, synergistic combos for chromothripsis tumors, cisplatin or BGB combos (AID 1671452); conditions: LFS_MB_1R medulloblastoma cells, stronger effect = higher value;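 note: cells exposed for 96 hours before readout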
# [4] = CRL2098 osteosarcoma cell growth inhibition, synergistic combos for chromothripsis tumors, BGB or cisplatin IC20 combos (AID 1671454); conditions: CRL2098 osteosarcoma cells, drug combinations, stronger effect = higher value;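 note: cells exposed for 96 h before readout; 0% = vehicle DMSO and 100% = killing by high DMSO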
# [5] = HD-MB03 medulloblastoma cell growth inhibition, synergistic combos for chromothripsis tumors, BGB or cisplatin IC20 combos (AID 1671455; in the data active = inhibition above about 83%;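 note: 0% = vehicle DMSO and 100% = high DMSO as cytotoxic control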); conditions: HD-MB03 medulloblastoma cells, stronger effect = higher value
# [6] = UWB1.289 ovarian carcinoma cell growth inhibition, synergistic combos for chromothripsis tumors, BGB or cisplatin combos (AID 1671456); conditions: UWB1.289 ovarian carcinoma cells, stronger effect = higher value;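 note: cells exposed to compound for four days; 0% = vehicle DMSO and 100% = killing by high DMSO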
# [7] = LFS_MB_2R medulloblastoma cell growth inhibition, synergistic combos for chromothripsis tumors, cisplatin combos (AID 1671457); conditions: LFS_MB_2R medulloblastoma cells, stronger effect = higher value;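 note: cells exposed to compound for four days before readout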
# [8] = UWB1.289_BRCA1 ovarian cancer growth, cell-based, BGB or cisplatin combinations (AID 1671459); conditions: UWB1.289 BRCA1 ovarian carcinoma, drug combinations, stronger effect = higher value
# [9] = human astrocyte viability loss, single and combined drugs, cytotoxicity control for chromothriptic childhood tumor combination screen, cell-based, BGB or cisplatin IC20 combos (AID 1671460); conditions: Human astrocytes, drug combinations, stronger effect = higher value;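 note: cells exposed to compounds for 96 hours before viability readout; 0% = vehicle and 100% = killing control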
# [10] = growth inhibition of CRL1545 osteosarcoma cells, cell-based, cisplatin and BGB IC20 combos (AID 1671464); conditions: stronger effect = higher value;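 note: cells exposed to compound for 96 hours before readout; 0% = vehicle DMSO and 100% = high DMSO killing control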
# [11] = target: NAD(+) hydrolase SARM1 (Homo sapiens) (UniProt Q6SZW1); experiment: SARM1 TIR NADase inhibitors, cell lysate, NAD-Glo luminescence (AID 1508614;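 active = compound whose remaining NAD level is above about 45 nM, limit read from the data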;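 note: higher remaining NAD means stronger inhibition of SARM1 NADase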); conditions: SAM-TIR HEK293T lysate NADase, at 1 µM, stronger effect = higher value
# Chain of NAD(+) hydrolase SARM1 (Homo sapiens) (Q6SZW1 whole entry, looked up): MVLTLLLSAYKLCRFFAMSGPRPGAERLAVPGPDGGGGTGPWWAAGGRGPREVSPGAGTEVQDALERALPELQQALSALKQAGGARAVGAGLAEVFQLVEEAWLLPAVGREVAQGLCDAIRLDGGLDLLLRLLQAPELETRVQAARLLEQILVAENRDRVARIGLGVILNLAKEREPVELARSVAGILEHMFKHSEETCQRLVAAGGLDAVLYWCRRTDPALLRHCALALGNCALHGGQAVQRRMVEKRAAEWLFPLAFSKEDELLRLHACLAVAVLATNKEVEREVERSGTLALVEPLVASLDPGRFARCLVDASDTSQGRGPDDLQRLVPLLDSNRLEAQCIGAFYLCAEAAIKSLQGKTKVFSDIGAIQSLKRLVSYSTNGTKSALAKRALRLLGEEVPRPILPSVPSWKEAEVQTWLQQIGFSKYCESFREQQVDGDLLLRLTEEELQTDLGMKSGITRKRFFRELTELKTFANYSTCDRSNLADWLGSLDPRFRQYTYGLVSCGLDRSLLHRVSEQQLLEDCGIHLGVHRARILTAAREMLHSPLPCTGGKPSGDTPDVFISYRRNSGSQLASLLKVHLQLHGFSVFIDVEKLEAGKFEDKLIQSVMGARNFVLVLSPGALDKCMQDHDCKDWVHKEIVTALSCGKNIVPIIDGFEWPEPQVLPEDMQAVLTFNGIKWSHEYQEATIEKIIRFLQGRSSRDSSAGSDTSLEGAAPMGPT
# [12] = phospholipid biosynthesis inhibitors in animal cells, primary screen, cell-based, LOPAC library, screen 4 (AID 1347384; call rule not given here); conditions: phospholipid biosynthesis inhibition screen, at 10 µM
# [13] = measured here: combination with BGB IC40, at 0.05 µM
# [14] = measured here: combination with cisplatin, at 0.5 µM
# [15] = measured here: combination with cisplatin, at 5 µM
# [16] = measured here: combination with BGB at IC20, at 0.5 µM
# [17] = measured here: combination with cisplatin at IC20, at 0.5 µM
# [18] = measured here: combo with BGB at IC20, at 0.5 µM
# [19] = measured here: combo with cisplatin at IC20, at 0.5 µM
# [20] = measured here: inhibition with BGB combination, at 0.05 µM
# [21] = measured here: inhibition with cisplatin combination, at 0.05 µM
# [22] = BGB combination, concentration series, at 5 µM
# [23] = cisplatin combination, concentration series, at 5 µM
# [24] = measured here: combo with BGB IC20, at 0.5 µM
# [25] = measured here: combo with cisplatin IC20, at 0.5 µM
# [26] = measured here: with BGB IC20 combination, at 0.5 µM
# [27] = measured here: with cisplatin IC20 combination, at 0.5 µM
structure (smiles),measurement,setting,value
Cn1c2ccccc2c2c3c(c4c5ccccc5n(CCC#N)c4c21)CNC3=O,parasite load remaining,[1],110% (inactive)
same,viability,[1],92.8%
same,fold fluorescence,[2],3.75 [at 132.1 µM] (inactive)
CN(C)c1ccc(C(=O)NCCCCCCC(=O)NO)cc1,inhibition,[3]; at 0.5 µM,32.4% (inactive)
same,inhibition,[3]; [13],-37.9%
same,inhibition,[3]; [14],63.6%
same,inhibition,[3]; [15],97.6%
same,inhibition,[4]; at 0.5 µM,-26.1% (inactive)
same,inhibition,[4]; [16],-83.1%
same,inhibition,[4]; [17],6.53%
same,inhibition,[5]; at 0.5 µM,47.5% (inactive)
same,inhibition,[5]; [18],38.6%
same,inhibition,[5]; [19],81.5%
same,inhibition,[6]; at 0.5 µM,31% (inactive)
same,inhibition,[6]; [20],-11.2%
same,inhibition,[6]; [21],3.19%
same,inhibition,[7]; at 0.5 µM,15.7% (inactive)
same,inhibition,[7]; [14],37.8%
same,inhibition,[7]; [15],95.1%
same,inhibition,[8]; [22],88.6%
same,inhibition,[8]; at 0.5 µM,35.3% (inactive)
same,inhibition,[8]; [23],103%
same,inhibition,[9]; at 0.5 µM,25.9% (inactive)
same,inhibition,[9]; [24],24.7%
same,inhibition,[9]; [25],16.4%
same,inhibition,[10]; at 0.5 µM,76.1% (inactive)
same,inhibition,[10]; [26],71.1%
same,inhibition,[10]; [27],78%
same,inhibition,"[10]; single agent, at 0.05 µM",23%
same,inhibition,"[10]; single agent, at 5 µM",91.7%
O=C(O)[C@H](Cc1c[nH]c2ccccc12)N1C(=O)c2ccccc2C1=O,inhibition,[3]; at 0.5 µM,-21% (inactive)
same,inhibition,[3]; [13],-49.9%
same,inhibition,[3]; [14],-9.64%
same,inhibition,[3]; [15],-81.2%
same,inhibition,[4]; at 0.5 µM,-82% (inactive)
same,inhibition,[4]; [16],-46.6%
same,inhibition,[4]; [17],-131%
same,inhibition,[5]; at 0.5 µM,-20.5% (inactive)
same,inhibition,[5]; [18],-26.8%
same,inhibition,[5]; [19],-27.1%
same,inhibition,[6]; at 0.5 µM,-10.8% (inactive)
same,inhibition,[6]; [20],-20.2%
same,inhibition,[6]; [21],-43.5%
same,inhibition,[7]; at 0.5 µM,-17.3% (inactive)
same,inhibition,[7]; [14],-13%
same,inhibition,[7]; [15],-8.45%
same,inhibition,[8]; [22],-11.5%
same,inhibition,[8]; at 0.5 µM,-15.7% (inactive)
same,inhibition,[8]; [23],-28.9%
same,inhibition,[9]; at 0.5 µM,-2.94% (inactive)
same,inhibition,[9]; [24],-8.01%
same,inhibition,[9]; [25],4.01%
same,inhibition,[10]; at 0.5 µM,-39.1% (inactive)
same,inhibition,[10]; [26],-34.3%
same,inhibition,[10]; [27],-43.9%
same,inhibition,"[10]; single agent, at 0.05 µM",-29.1%
same,inhibition,"[10]; single agent, at 5 µM",-40.2%
C[C@H]1[C@H](OC(=O)CCC(=O)O)O[C@@H]2O[C@@]3(C)CC[C@H]4[C@H](C)CC[C@@H]1[C@@]24OO3,remaining NAD,[11],10 nM (inactive)
O=C1NCCc2[nH]c(-c3ccncc3)cc21,parasite load remaining,[1],110% (inactive)
same,viability,[1],61.5%
same,outcome,[12],inactive
CN(C)CCN1C(=O)c2cccc3cc(N)cc(c23)C1=O,inhibition,[3]; at 0.5 µM,-23% (inactive)
same,inhibition,[3]; [13],-41.2%
same,inhibition,[3]; [14],-45%
same,inhibition,[3]; [15],16.5%
same,inhibition,[4]; at 0.5 µM,-63% (inactive)
same,inhibition,[4]; [16],-22.2%
same,inhibition,[4]; [17],-129%
same,inhibition,[5]; at 0.5 µM,1.51% (inactive)
same,inhibition,[5]; [18],-11.9%
same,inhibition,[5]; [19],14.4%
same,inhibition,[6]; at 0.5 µM,-5.91% (inactive)
same,inhibition,[6]; [20],-1.98%
same,inhibition,[6]; [21],-18.9%
same,inhibition,[7]; at 0.5 µM,-25.1% (inactive)
same,inhibition,[7]; [14],-29.2%
same,inhibition,[7]; [15],-2.51%
same,inhibition,[8]; [22],38.8%
same,inhibition,[8]; at 0.5 µM,-2.87% (inactive)
same,inhibition,[8]; [23],37.9%
same,inhibition,[9]; at 0.5 µM,2.38% (inactive)
same,inhibition,[9]; [24],-2.82%
same,inhibition,[9]; [25],-2.98%
same,inhibition,[10]; at 0.5 µM,-31.5% (inactive)
same,inhibition,[10]; [26],-17.6%
same,inhibition,[10]; [27],-40.7%
same,inhibition,"[10]; single agent, at 0.05 µM",-14.5%
same,inhibition,"[10]; single agent, at 5 µM",59.5%
